The source of these data is ChEMBL document CHEMBL4513216, “Probing the Open Global Health Chemical Diversity Library for Multistage-Active Starting Points for Next-Generation Antimalarials” (ACS Infect Dis, 2020).

Hit rate of the full screen: of about 68,000 compounds, about 2,700 (4%) showed an effect of 50% or more. The entries come from a sample that favours strong results as a whole.

In the experiment the test system is Plasmodium berghei. Put plainly: Screen against P. berghei liver stage (PbLuc), transformed with Luciferase, at 2uM. It is filed as functional, HepG2. Conditions: tested at 2 uM.
`O=C(NCc1cc[nH]n1)N1CCN(c2ccccc2Cl)CC1`: the INHIBITION was -56.99%. In the case of `CC(C)N1CCOC[C@H]1c1nc(-c2ccncc2)c[nH]1` it was 54.56%. Take `Cc1nccn1CC1CCCN1S(=O)(=O)Cc1ccc(F)cc1` (stereo not drawn): the INHIBITION was -88.61%. Turning to `CCc1nnc2n1CCN(C(=O)c1cc3ccc(F)cc3nc1C)C2`, the INHIBITION worked out at 54.85%. On to `CCN1CCC(NC(=O)Cn2cc(C)c3ccccc32)CC1`, for which the INHIBITION was -3.38%. Under `CC(C(=O)N1CCc2sccc2C1)N1CCC(S(N)(=O)=O)CC1` (stereo not drawn) stands 44.37%; under `Cc1cc(CN2CCN(C(=O)NCc3c(C)noc3C)CC2)on1`, 70.27%. Under `CCOc1ccc(C(=O)N(C)Cc2nccn2CC(F)(F)F)cc1` stands 52.57%. In the case of `COc1cc(CN(C)C(=O)Cc2c(C)nn(C)c2C)ccc1OC(F)F` it was -51.9%.

For the molecule `COc1ccc2c(OCC(=O)NCC(F)(F)F)ccnc2c1`, the INHIBITION is on record as -26.08%. Under `Cc1cccc(CN2CCCC2c2cccc(CCC(=O)O)n2)c1` (stereo not drawn) stands -46.81%; under `c1cnc(N2CCC(c3csc(Nc4cnccn4)n3)CC2)nc1`, -41.06%. In the case of `CNS(=O)(=O)c1csc(C(=O)N(C)Cc2sccc2C)c1` it was 46.97%; in that of `COc1ccc(C(CC(=O)O)NC(=O)c2cc(C)on2)cc1` (stereo not drawn), 73.09%; in that of `c1cnn(CC2CCCN2c2ncnc3ccsc23)c1` (stereo not drawn), -16.42%.

As for `O[C@@H]1C[C@@H](c2nc(-c3cccnc3)no2)N(C2CCOCC2)C1`, the INHIBITION is given as -14.24%. In the case of `COc1cc(C)nc(N2CCN(C(=O)COCC3CC3)CC2)n1` it was 4.19%; in that of `c1ccc(CN2CCC(CCNc3ncnc4c3CCNCC4)C2)cc1` (stereo not drawn), 31.3%. In the case of `CNC(=O)c1csc(-c2ccoc2)n1` it was 52.3%. Turning to `CC(C)CNC(=O)c1cccc(CN2CCc3c(ncn3C)C2)c1`, the INHIBITION came out at 21.43%. In the case of `CC[C@@H]1N(Cc2ccccn2)CCC[C@]12CCC(=O)N2CCOC` it was 51.05%; in that of `Cc1ccc(CNC(=O)NC2CCN(CC(F)F)CC2)cc1`, -5.19%. Under `CNC(=O)[C@@H]1COC[C@H]2CN(C(=O)c3cccc(OC)c3)C[C@H]21` stands 11.6%. As to `COCC(=O)N1CCCCC1c1nccc(C)n1` (stereo not drawn), the INHIBITION came to 18.22%. Regarding `CCc1nnc2n1CCN(C=C1NN=C(c3occc3C)O1)C2`, the INHIBITION is recorded as -27.57%. On to `COc1ccc(C)cc1CN1CCCC1c1noc(C2CC2)n1` (stereo not drawn), for which the INHIBITION was -14.17%. `CC(C)(C)c1nnc(CN2CCCC2Cn2cncn2)o1` (stereo not drawn): the INHIBITION is on record as -13.06%. In the case of `CC(=O)N(Cc1ncc(C)o1)C1CCN(CCc2ccncc2)C1` (stereo not drawn) it was -23.45%; in that of `NC(=O)CN1CCCN(C(=O)Cc2ccc(Br)cc2)CC1`, 11.24%. Under `CCCN1CCCC1Cn1nc(C)cc1C` (stereo not drawn) stands 60.23%. Under `CC1CCCN(CCNC(=O)c2ccn(-c3ccccc3)n2)C1` (stereo not drawn) stands -61.61%; under `CCCc1noc(C2CCN(C(=O)C3CCCO3)CC2)n1` (stereo not drawn), 15.58%; under `COCCN1CC(Nc2nc(C(C)C)nc3c2cnn3C)CC1=O` (stereo not drawn), 57.34%. On to `CC(C)c1ccc(CCC(=O)N2CCOCC2c2ncon2)cc1` (stereo not drawn), for which the INHIBITION is 15.47%. Take `CC(=O)N(C)c1nc(CN2CCN(c3nccs3)CC2)cs1`: the INHIBITION is given as -20.95%. In the case of `CC(=O)N1CCCC(c2ccnc(Nc3cnccn3)n2)C1` (stereo not drawn) it was -39.95%; in that of `COCCO[C@H]1CCN(C(=O)c2cnoc2C)[C@H]1Cc1cnn(C)c1`, 63.06%; in that of `COCCN1C[C@H]2CN(C(=O)c3ccc4c(c3)OCO4)CCN2C1=O`, -2.66%. Regarding `CN(C)C(=O)CN1C[C@H]2CC[C@@H](C1)N(Cc1c(F)cccc1Cl)C2`, the INHIBITION was 41.05%. In the case of `COc1ccc(CN2CCC3(CCN(c4cccnc4)C3=O)C2)cc1` (stereo not drawn) it was 0.83%; in that of `OC(COCc1cccs1)CSc1nnc2ccccn12` (stereo not drawn), 45.82%. Turning to `COc1cc(CN2CCCCCC2c2cccs2)cc(OC)c1O` (stereo not drawn), the INHIBITION came out at 50.46%. In the case of `Cn1ncc2c1CCCN(C(=O)C1CCC1)C2`, the INHIBITION was 7.46%.

On to `O=C(NCC1(c2cccs2)CCCCC1)N1CCOC(CO)C1` (stereo not drawn), for which the INHIBITION came out at -46.5%. Under `OC1(Cn2ccc3ncccc32)CCN(Cc2ccccc2F)CC1` stands 22.81%; under `CC(=O)Nc1nc(C(=O)N2CCCCC2Cn2cc(C)cn2)cs1` (stereo not drawn), -7.73%. In the case of `N[C@H]1CN(C(=O)Cc2ccc(Cl)c(Cl)c2)C[C@@H]1C1CC1` it was 4.72%. In the case of `CCN1CCN(C2CCN(Cc3nnc(C4CC4)o3)CC2)C1=O` it was -8.9%.

With `c1ccc2oc(N3CCn4c(nnc4C4CC4)C3)nc2c1`, the INHIBITION was -45.42%.

As for `O=C(NCc1ccccc1)N1CCC2(CC(=O)N(c3ccsc3)C2)C1` (stereo not drawn), the INHIBITION is recorded as 18.86%. In the case of `CCn1nc(C)c(NC(=O)CN2CCC(c3ccccc3Cl)C2)c1C` (stereo not drawn) it was 50.9%. In the case of `Cc1ccc(NS(=O)(=O)c2cc3c(c(C(=O)O)c2)OCCO3)cc1C` it was -19.1%; in that of `O=c1c(S(=O)(=O)N2CCCC2)cccn1Cc1ccc(F)cc1Cl`, 0.78%.
